Experimental data published in article PMC5540273 (PLoS ONE, 2017).
“And” between values parts separate entries of the source, which are not always exact repeats. Equal values may be shown once. Read-outs that look alike come from different tables or passages of the source.

Columns and labels:
IRAK4 = details: n = 1
ITK = details: n = 1
[1] = test system: JAK1(JH1domain-catalytic); details: n = 1
[2] = test system: JAK1(JH2domain-pseudokinase); details: concentration: 1 μM, replicates: in singlicate; n = 1
[3] = test system: JAK2(JH1domain-catalytic); details: n = 1
[4] = test system: JAK3(JH1domain-catalytic); details: concentration: 1 μM, replicates: in singlicate; n = 1
JNK1 = test system: T1, JNK1; details: n = 1
T1 construct: gene MAPK8

JNK2 = test system: T2, JNK2; details: n = 1
T2 construct: gene MAPK9

JNK3 = test system: T3, JNK3; details: n = 1
T3 construct: gene MAPK10

KIT-autoinhibited = details: n = 1
KIT = details: concentration: 1 μM, replicates: in singlicate; n = 1
LATS1 = details: concentration: 1 μM, replicates: in singlicate; n = 1
LATS2 = details: n = 1
LCK = details: n = 1
LIMK1 = details: n = 1
LIMK2 = details: n = 1
LKB1 = test system: T4, LKB1; details: concentration: 1 μM, replicates: in singlicate; n = 1
T4 construct: gene STK11

LOK = test system: T5, LOK; details: concentration: 1 μM, replicates: in singlicate; n = 1
T5 construct: gene STK10

LRRK2 = details: concentration: 1 μM, replicates: in singlicate; n = 1
LTK = details: n = 1
[5] = concentration: 1 μM, replicates: in singlicate
[6] = concentration: 1 μM,replicates: in singlicate, 1 µM
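Note: KINOMEscan kinase panel screen.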

Clc1cc(Cl)cc(Nc2ccnc(Nc3cc(Cl)cc(Cl)c3)n2)c1 [GSK175726]
%Inh (IRAK4; [5]): 0% | %Inh (ITK; [5]): 4% | %Inh [1, 5]: 12% | %Inh [2]: 0% | %Inh [3, 5]: 22% | %Inh [4]: 0% | %Inh (JNK1; [5]): 2% | %Inh (JNK2; [5]): 0% | %Inh (JNK3; [5]): 0% | %Inh (KIT-autoinhibited; [5]): 3% | %Inh (KIT): 40% | %Inh (LATS1): 0% | %Inh (LATS2; [5]): 17% | %Inh (LCK; [5]): 27% | %Inh (LIMK1; [5]): 10% | %Inh (LIMK2; [5]): 31% | %Inh (LKB1): 14% | %Inh (LOK): 0% | %Inh (LRRK2): 0% | %Inh (LTK; [5]): 0%

O=C1NC(=O)C(N2CCc3ccccc32)=C1c1ccccc1Cl [SB-373598]
%Inh (IRAK4; [5]): 7% | %Inh (ITK; [5]): 10% | %Inh [1, 5]: 3% | %Inh [2]: 0% | %Inh [3, 5]: 0% | %Inh [4]: 40% | %Inh (JNK1; [5]): 7% | %Inh (JNK2; [5]): 6% | %Inh (JNK3; [5]): 5% | %Inh (KIT-autoinhibited; [5]): 0% | %Inh (KIT): 2% | %Inh (LATS1): 0% | %Inh (LATS2; [5]): 19% | %Inh (LCK; [5]): 35% | %Inh (LIMK1; [5]): 21% | %Inh (LIMK2; [5]): 15% | %Inh (LKB1): 2% | %Inh (LOK): 10% | %Inh (LRRK2): 0% | %Inh (LTK; [5]): 99.1%

CSc1nn2c(=O)cc(N3CCOCC3)nc2n1Cc1cccc(C(F)(F)F)c1C [GSK2363608]
%Inh (IRAK4; [6]): 12% and 18% | %Inh (ITK; [6]): 2% and 12% | %Inh [1, 6]: 13% and 30% | %Inh [2]: 0% | %Inh [3, 6]: 100% and 0% | %Inh [4]: 0% | %Inh (JNK1; [6]): 2% and 16% | %Inh (JNK2; [6]): 15% and 5% | %Inh (JNK3; [6]): 7% and 3% | %Inh (KIT-autoinhibited; [6]): 2% and 0% | %Inh (KIT): 4% | %Inh (LATS1): 0% | %Inh (LATS2; [6]): 13% and 0% | %Inh (LCK; [6]): 29% and 2% | %Inh (LIMK1; [6]): 6% and 17% | %Inh (LIMK2; [6]): 20% and 0% | %Inh (LKB1): 0% | %Inh (LOK): 0% | %Inh (LRRK2): 0% | %Inh (LTK; [6]): 17% and 0%

O=C(O)COc1ncnc2cc(-c3ccc4[nH]ncc4c3)sc12
%Inh (IRAK4; [5]): 0% | %Inh (ITK; [5]): 0% | %Inh [1, 5]: 0% | %Inh [2]: 44% | %Inh [3, 5]: 16% | %Inh [4]: 46% | %Inh (JNK1; [5]): 30% | %Inh (JNK2; [5]): 21% | %Inh (JNK3; [5]): 15% | %Inh (KIT-autoinhibited; [5]): 30% | %Inh (KIT): 21% | %Inh (LATS1): 0% | %Inh (LATS2; [5]): 48% | %Inh (LCK; [5]): 0% | %Inh (LIMK1; [5]): 0% | %Inh (LIMK2; [5]): 0% | %Inh (LKB1): 0% | %Inh (LOK): 2% | %Inh (LRRK2): 0% | %Inh (LTK; [5]): 97.3%

COc1cc(Nc2nccc(N3CCC(NC(=O)Nc4cc(C)ccc4C)C3)n2)cc(OC)c1OC (centres unmarked) [GSK1379762]
%Inh (IRAK4; [5]): 16% | %Inh (ITK; [5]): 30% | %Inh [1, 5]: 5% | %Inh [2]: 0% | %Inh [3, 5]: 76% | %Inh [4]: 0% | %Inh (JNK1; [5]): 24% | %Inh (JNK2; [5]): 2% | %Inh (JNK3; [5]): 11% | %Inh (KIT-autoinhibited; [5]): 0% | %Inh (KIT): 78% | %Inh (LATS1): 0% | %Inh (LATS2; [5]): 0% | %Inh (LCK; [5]): 21% | %Inh (LIMK1; [5]): 20% | %Inh (LIMK2; [5]): 15% | %Inh (LKB1): 0% | %Inh (LOK): 25% | %Inh (LRRK2): 22% | %Inh (LTK; [5]): 67%

Cn1ccc2ncnc(Oc3ccc(NC(=O)Nc4ccccc4)cc3)c21
%Inh (IRAK4; [5]): 17% | %Inh (ITK; [5]): 0% | %Inh [1, 5]: 0% | %Inh [2]: 39% | %Inh [3, 5]: 2% | %Inh [4]: 21% | %Inh (JNK1; [5]): 22% | %Inh (JNK2; [5]): 0% | %Inh (JNK3; [5]): 0% | %Inh (KIT-autoinhibited; [5]): 57% | %Inh (KIT): 100% | %Inh (LATS1): 16% | %Inh (LATS2; [5]): 13% | %Inh (LCK; [5]): 20% | %Inh (LIMK1; [5]): 1% | %Inh (LIMK2; [5]): 1% | %Inh (LKB1): 0% | %Inh (LOK): 94.8% | %Inh (LRRK2): 24% | %Inh (LTK; [5]): 0%

O=S(=O)(c1ccc(-c2ccnc3[nH]ccc23)cc1)N1CCCC1 [GSK846226]
%Inh (IRAK4; [5]): 2% | %Inh (ITK; [5]): 10% | %Inh [1, 5]: 16% | %Inh [2]: 3% | %Inh [3, 5]: 86% | %Inh [4]: 0% | %Inh (JNK1; [5]): 26% | %Inh (JNK2; [5]): 24% | %Inh (JNK3; [5]): 17% | %Inh (KIT-autoinhibited; [5]): 0% | %Inh (KIT): 23% | %Inh (LATS1): 0% | %Inh (LATS2; [5]): 68% | %Inh (LCK; [5]): 5% | %Inh (LIMK1; [5]): 7% | %Inh (LIMK2; [5]): 21% | %Inh (LKB1): 5% | %Inh (LOK): 0% | %Inh (LRRK2): 0% | %Inh (LTK; [5]): 0%

Cc1ccccc1-n1cnc2c(N)ncnc21 [SKF-97510]
%Inh (IRAK4; [5]): 0% | %Inh (ITK; [5]): 1% | %Inh [1, 5]: 5% | %Inh [2]: 0% | %Inh [3, 5]: 0% | %Inh [4]: 0% | %Inh (JNK1; [5]): 0% | %Inh (JNK2; [5]): 0% | %Inh (JNK3; [5]): 0% | %Inh (KIT-autoinhibited; [5]): 0% | %Inh (KIT): 0% | %Inh (LATS1): 0% | %Inh (LATS2; [5]): 3% | %Inh (LCK; [5]): 100% | %Inh (LIMK1; [5]): 16% | %Inh (LIMK2; [5]): 15% | %Inh (LKB1): 0% | %Inh (LOK): 0% | %Inh (LRRK2): 0% | %Inh (LTK; [5]): 0%

NC(=O)c1nnc2ccccc2c1N
%Inh (IRAK4; [5]): 33% | %Inh (ITK; [5]): 64% | %Inh [1, 5]: 4% | %Inh [2]: 37% | %Inh [3, 5]: 58% | %Inh [4]: 65% | %Inh (JNK1; [5]): 27% | %Inh (JNK2; [5]): 17% | %Inh (JNK3; [5]): 13% | %Inh (KIT-autoinhibited; [5]): 19% | %Inh (KIT): 10% | %Inh (LATS1): 0% | %Inh (LATS2; [5]): 0% | %Inh (LCK; [5]): 0% | %Inh (LIMK1; [5]): 0% | %Inh (LIMK2; [5]): 5% | %Inh (LKB1): 0% | %Inh (LOK): 10% | %Inh (LRRK2): 75% | %Inh (LTK; [5]): 0%

COc1cc2ncnc(Nc3ccc4nc(-c5ccccc5)[nH]c4c3)c2cc1OC.Cl [GW282450]
%Inh (IRAK4; [5]): 13% | %Inh (ITK; [5]): 14% | %Inh [1, 5]: 6% | %Inh [2]: 0% | %Inh [3, 5]: 0% | %Inh [4]: 0% | %Inh (JNK1; [5]): 18% | %Inh (JNK2; [5]): 26% | %Inh (JNK3; [5]): 19% | %Inh (KIT-autoinhibited; [5]): 0% | %Inh (KIT): 72% | %Inh (LATS1): 0% | %Inh (LATS2; [5]): 0% | %Inh (LCK; [5]): 33% | %Inh (LIMK1; [5]): 0% | %Inh (LIMK2; [5]): 0% | %Inh (LKB1): 0% | %Inh (LOK): 5% | %Inh (LRRK2): 0% | %Inh (LTK; [5]): 11%
